Records with an inconclusive call do not appear. The source made the active and inactive calls. Calls follow the shape of the dose curve; as a rule, active = well fitted inhibition curve with a large enough effect; inconclusive = small, poorly fitted or top-dose-only effect; inactive = flat fitted curve, though single readings scatter.
Target: Ferritin light chain (Equus caballus) (UniProt P02791)
Experiment: Confirmation Assay for Identification of Novel General Anesthetics; also: nearly all actives have a fitted effect of over 40% in size
Details: apoferritin 1-aminoanthracene fluorescence displacement
Outline: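 Horse apoferritin (10 uM) pre-loaded with 1-AMA (50% saturated, PBS) exposed to compounds 10 min at room temperature; loss of 1-AMA fluorescence (380/535 nm) scaled between free and bound ligand, curves fitted with Hill equation.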
Potency is read from the fitted curve at half-maximal effect.

Ferritin light chain (Equus caballus), sequence (P02791 2-175 limits assumed): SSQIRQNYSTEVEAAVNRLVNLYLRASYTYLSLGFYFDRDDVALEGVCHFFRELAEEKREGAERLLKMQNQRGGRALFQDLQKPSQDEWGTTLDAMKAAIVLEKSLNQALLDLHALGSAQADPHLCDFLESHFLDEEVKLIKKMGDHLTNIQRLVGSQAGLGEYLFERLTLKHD

Row | SMILES | Potency
1 | Nc1cc(C(F)(F)F)ccc1Nc1ccccc1 | 25.1 µM (active)
2 | NCCOc1ccc(C2CCCCC2)cc1 | 7.94 µM (active)
3 | O=C(COC(=O)/C=C/c1ccccc1Cl)NC1CCCCCC1 | 6.31 µM (active)
4 | COc1cccc(NC(=O)CN2C(=O)NC(C)(CCC(C)C)C2=O)c1 (centres undefined) | 17.8 µM (active)
5 | Oc1ccc(NCc2cccc(OCc3ccccc3)c2)cc1 | 15.8 µM (active)
6 | Cc1ccc(NC(=O)N2CCCCCC2)cc1C | 6.31 µM (active)
7 | NS(=O)(=O)c1cccnc1Nc1cccc(C(F)(F)F)c1 | 10 µM (active)
8 | COc1cccc(NC(=O)N2CCCCCC2)c1 | 14.1 µM (active)
9 | NC(=O)COC(=O)CC12CC3CC(CC(C3)C1)C2 | 15.8 µM (active)
10 | Cc1cc(C)n2nc(CC(=O)NC3CCCC(C)C3C)nc2n1 (centres undefined) | 15.8 µM (active)
11 | O=C(CSc1ccccn1)N1CCc2ccccc21 | 8.91 µM (active)
12 | Nc1ccc2nc(SCc3cccc(F)c3)sc2c1 | 28.2 µM (active)
13 | Nc1cc(N)nc(SCC(=O)N2CCc3ccccc32)n1 | 7.08 µM (active)
14 | Oc1ccc(NCc2ccc(OCc3ccccc3Cl)cc2)cc1 | 17.8 µM (active)
15 | CCN(CC)S(=O)(=O)c1ccc(C)c(C)c1 | 22.4 µM (active)
16 | Cc1cc(C)cc(C(=O)N2CCCCCC2)c1 | 20 µM (active)
17 | O=[N+]([O-])c1ccc(CNc2ccc(Cl)cc2)s1 | 22.4 µM (active)
18 | COc1cccc(NC(=O)Nc2nc(SC(C)(C)C)ns2)c1 | 10 µM (active)
19 | Fc1ccccc1CNc1cc(Cl)cc(Cl)c1 | 14.1 µM (active)
